Molecules are shown by their SMILES. Where “and” joins values, the source holds several entries; their conditions need not be identical. Equal values may be shown once. This is part of a sample that, as a whole, favours compounds with a hit. Of some 83,000 tested, about 20% had one in any assay.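 The endpoint reported here, percent growth, reads 100 for growth as untreated, 0 for no net growth and -100 for all cells dead.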 Calls of active or inactive are those of the source. How the source made its calls: active means growth percent below 10; inactive means the rest.

For the assay, the system named is BT-549 breast. Nature of the assay: NCI-60 one-dose screen, 48 h (100 = growth as untreated, 0 = no growth, -100 = all killed). To be noted: 10 µM unless noted.
For the compound `O=C(Nc1ccc(F)cc1)c1cc2cc(Nc3nc(-c4ccccc4)nc4ccccc34)ccc2oc1=O`, the growth is 100% (inactive).
Regarding `COC(=O)c1c2c(c(C)[n+]([O-])c1C)C(=O)C(NCCN1CCOCC1)=CC2=O`, the growth was 91.4% (inactive).
As for `COc1c(O)c(O)cc2c3c(oc12)CC(c1ccc2c(c1)OCO2)CC3=O` (centres undefined), the figure is 56.2% (inactive); as for `O=C1CCCCN1CCCCC#Cc1cccc(C#Cc2cccnc2)c1`, 265% (inactive).
As for `Cc1ccc(-c2nc3nc(-c4ccc(Cl)cc4)nc(N4CCCNCC4)c3o2)cc1`, the figure is 99.4% (inactive); as for `CC(=O)c1c(C)nc2ccccc2c1/C=C/c1cccc(C)c1`, 64.2% (inactive); as for `CCOC(=O)C(=CCC(C)C)C(=O)OCC`, 93.1% (inactive).
For `BrC1=C(Br)C(Br)(Br)C(Br)=C1Br`, the growth was 88.9% (inactive).
For `COc1ccc(-c2csc(NC(=O)CN3CCN(CCO)CC3)n2)cc1NS(=O)(=O)c1cccc2c(N(C)C)cccc12`, the growth was 82.1% (inactive).
As for `Cc1nnc(NS(=O)(=O)c2ccc(N=Nc3ccc(N)nc3N)cc2)s1`, the growth is 90.4% (inactive) and 108% (inactive).
For `CCCCCCCCCCCCCCCCCCn1cc(COc2ccc(C=O)cc2)nn1`, the growth is 100% (inactive).
As for `C=C(C)[C@@H]1CC[C@]2(C(=O)O)CC[C@]3(C)[C@H](CC[C@@H]4[C@@]5(C)CCC(N)C(C)(C)[C@@H]5CC[C@]43C)[C@@H]12` (some centres undefined), the figure is 101% (inactive); as for `Cc1ccc(-c2nc3nc(-c4ccc(Br)cc4)nc(N4CCCNCC4)c3o2)cc1`, 99.5% (inactive); as for `O=C(Nc1ncc(Cc2cccc(C(F)(F)F)c2)s1)c1ccc2c(c1)OCCO2`, 35.8% (inactive).

The values above are taken from PubChem BioAssay (NCI).
